PubChem BioAssay (NCATS)
Records with an inconclusive call do not appear. Calls of active or inactive are those of the source. Calls come from the whole dose curve; as a rule, active = well fitted inhibition curve with a large enough effect; inconclusive = small, poorly fitted or top-dose-only effect; inactive = flat fitted curve, though single readings scatter. *1 amine or outer side, *2 acyl side, *3 side chain or, on linkers, in order; H or OH if unused. Where a SMILES comes first, the peptide text is derived from it. Bridges are numbered along the chain shown (N, C = ends). X6 = O=C(CCC[*:2])[*:1]

What was measured:
CRL-7250 = normal cell line; assay: Cytotoxic Profiling of Annotated Libraries Using Quantitative High-Throughput Screening (AID 1296008); settings: Five cell lines viability, CellTiter-Glo ATP luminescence, 48-72 h; max response: hits give low values; note: potency is the fitted concentration of half-maximal effect; for max response: % is set by controls: 0 for no effect and ±100 for the full control effect
In short: (§1)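 Cells exposed to compounds for 48 or 72 hr at 37 degrees Celsius. Viability read as ATP-coupled luminescence with CellTiter-Glo after 10 min at room temperature.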

HEK293 = assay: as above; settings: Five cell lines viability, CellTiter-Glo ATP luminescence, 48-72 h; max response: hits give low values
In short: as §1

HaCat [1] = assay: as above; settings: Five cell lines viability, CellTiter-Glo ATP luminescence, 48-72 h; max response: hits give low values
In short: as §1

KB-3-1 = assay: as above; settings: Five cell lines viability, CellTiter-Glo ATP luminescence, 48-72 h; max response: hits give low values
In short: as §1

NIH3T3 = assay: as above; settings: Five cell lines viability, CellTiter-Glo ATP luminescence, 48-72 h; max response: hits give low values
In short: as §1

HEK293T = assay: qHTS assay to identify novel small-molecules to repurpose for Merkel cell carcinoma treatment (AID 1296009); settings: MCC and control cell lines, CellTiter-Glo viability, 72 h; series mostly up to 44.8 µM
In short: (§2)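 Cells were incubated with compound for 72 hr at 37 degree celsius before CellTiter-Glo addition. Luminescence was normalized with no-cell wells as full cytotoxicity and DMSO as baseline.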

HACAT [2] = assay: as above; settings: MCC and control cell lines, CellTiter-Glo viability, 72 h; at 44.8 µM (top of the series) unless noted
In short: as §2
Note: nearly all actives have a fitted effect of over 60% in size.

C[C@H]1CC[C@@]2(OC1)O[C@H]1CC3C4CC=C5C[C@H](O)C[C@@H](O[C@@H]6O[C@@H](C)[C@H](O)[C@@H](O)[C@H]6O[C@@H]6O[C@@H](C)[C@H](O)[C@@H](O)[C@H]6O)[C@]5(C)C4CC[C@]3(C)[C@H]1[C@@H]2C (stereo not given in full)
inactive: max response (CRL-7250) -7.49% | outcome (HEK293) | max response (HaCat [1]) -9.03% | outcome (KB-3-1) | max response (NIH3T3) 0.342% | Potency (HEK293T)

O=C(O)c1ccc(CCCc2ccc(OCCc3ccc(F)cc3)cc2)o1
inactive: max response (CRL-7250) -2.7% | outcome (HEK293) | outcome (HaCat [1]) | outcome (KB-3-1) | outcome (NIH3T3) | outcome (HACAT [2]) | Potency (HEK293T)

Cc1cc(O)cc(Oc2cc(C)c(C(=O)O)c(O)c2)c1
inactive: max response (CRL-7250) -27.9% | outcome (HEK293) | outcome (HaCat [1]) | outcome (KB-3-1) | max response (NIH3T3) 4.83% | outcome (HACAT [2]) | Potency (HEK293T)

CCCOc1ccn2c(C(C)=O)cc(-c3ccccc3S(C)(=O)=O)c2c1
inactive: outcome (CRL-7250) | outcome (HEK293) | outcome (HaCat [1]) | max response (KB-3-1) 3.55% | max response (NIH3T3) -3.04% | outcome (HACAT [2]) | Potency (HEK293T)

CN[C@@H]1[C@@H](O)[C@@H](O[C@@H]2[C@@H](O)[C@H](O[C@H]3O[C@H](CN)[C@@H](O)[C@H](O)[C@H]3O)[C@@H](N)C[C@H]2NC(=O)[C@@H](O)CN)OC[C@]1(C)O
inactive: max response (CRL-7250) -2.08% | outcome (HEK293) | outcome (HaCat [1]) | max response (KB-3-1) -2.9% | outcome (NIH3T3) | outcome (HACAT [2]) | Potency (HEK293T)

CCOC(=O)[C@H](CCc1ccccc1)CC1(C(=O)N[C@H]2CCc3ccccc3N(CC(=O)O)C2=O)CCCC1
inactive: max response (CRL-7250) -3.46% | outcome (HEK293) | outcome (HaCat [1]) | max response (KB-3-1) -2.38% | max response (NIH3T3) 3.76% | outcome (HACAT [2]) | Potency (HEK293T)

COC1=Cc2c(nc3n(c2=O)C(C)C(=O)NC3(O)C(C)C)OC=C1 (stereo not given)
inactive: outcome (CRL-7250) | outcome (HEK293) | max response (HaCat [1]) 4.53% | max response (KB-3-1) 6.94% | max response (NIH3T3) 2.45% | Potency (HEK293T)

C=C1CCC2C(C)(CO[C@@H]3O[C@H](CO)[C@@H](O)[C@H](O)[C@H]3O)C(O)CCC2(C)C1C(=O)CC1=CCOC1=O (stereo not given in full)
inactive: max response (CRL-7250) -10.6% | outcome (HEK293) | outcome (HaCat [1]) | max response (KB-3-1) 4.59% | max response (NIH3T3) 1.1% | outcome (HACAT [2]) inactive [at 17.4 µM] | Potency (HEK293T)

C=C1CCC2C(C)(C)C(O)CCC2(C)C1CCC(C)CCOC(=O)CCC(=O)O (stereo not given)
inactive: max response (CRL-7250) -7.27% | outcome (HEK293) | outcome (HaCat [1]) | max response (KB-3-1) 1.36% | max response (NIH3T3) -1.95% | outcome (HACAT [2]) inactive [at 17.4 µM] | Potency (HEK293T)

CC[C@H]1OC(=O)[C@H](C)[C@@H](OC2C[C@@](C)(OC)[C@@H](O)[C@H](C)O2)[C@H](C)[C@@H](OC2O[C@H](C)C[C@H](NC)[C@H]2O)[C@](C)(O)C[C@@H](C)CN(C)[C@H](C)[C@@H](O)[C@]1(C)O (stereo not given in full)
inactive: outcome (CRL-7250) | outcome (HEK293) | outcome (HaCat [1]) | max response (KB-3-1) -2.3% | max response (NIH3T3) -0.0862% | outcome (HACAT [2]) | Potency (HEK293T)

COC1=CC(=O)C[C@@H](C)[C@]12Oc1cc(OC)cc(OC)c1C2=O
inactive: max response (CRL-7250) -2.71% | outcome (HEK293) | max response (HaCat [1]) -2.69% | max response (KB-3-1) 5.37% | outcome (NIH3T3) | Potency (HEK293T)

O=C(/C=C/c1ccc(O)cc1)O[C@H]1[C@@H]2C=CO[C@@H](O[C@@H]3O[C@H](CO)[C@@H](O)[C@H](O)[C@H]3O)[C@@H]2[C@@]2(CO)O[C@@H]12
inactive: max response (CRL-7250) -3.08% | outcome (HEK293) | max response (HaCat [1]) 1.73% | outcome (KB-3-1) | max response (NIH3T3) 0.736% | Potency (HEK293T)

COC(=O)C1=CO[C@@H](O[C@@H]2O[C@H](CO)[C@@H](O)[C@H](O)[C@H]2O)[C@@H]2[C@@H](C(=O)OC)[C@@H](O)C(O)[C@H]12 (stereo not given in full)
inactive: max response (CRL-7250) -2.23% | outcome (HEK293) | outcome (HaCat [1]) | max response (KB-3-1) 0.336% | max response (NIH3T3) 1.13% | outcome (HACAT [2]) inactive [at 17.4 µM] | Potency (HEK293T)

CC1(C)CCCC2(C)C1C(O)C=C(CO)C2(O)C(=O)O (stereo not given)
inactive: max response (CRL-7250) 3.48% | outcome (HEK293) | max response (HaCat [1]) -13.1% | max response (KB-3-1) 3.33% | max response (NIH3T3) 3.08% | Potency (HEK293T)

C=C1CCC2C(C)(C(=O)O)CC(O)CC2(C)C1CC/C(C)=C/C(=O)O (stereo not given)
inactive: max response (CRL-7250) -3.85% | outcome (HEK293) | max response (HaCat [1]) 3.69% | max response (KB-3-1) 5.42% | outcome (NIH3T3) | Potency (HEK293T)

Cc1ccc(Sc2cncc3sc(C(N)=O)cc23)cc1
inactive: outcome (CRL-7250) | outcome (HEK293) | max response (HaCat [1]) -4.86% | outcome (KB-3-1) | outcome (NIH3T3) | Potency (HEK293T)

CC[C@H](C)[C@@H]1NC(=O)[C@H](Cc2ccc(OC)cc2)NC(=O)CCCSC[C@@H](C(=O)N2CCC[C@H]2C(=O)N[C@@H](CC(C)C)C(=O)NCC(N)=O)NC(=O)[C@H](CC(N)=O)NC(=O)[C@H](CCC(N)=O)NC1=O (Y(Me)IQNCPLG-NH2; linker N-5 via X6)
inactive: max response (CRL-7250) -0.379% | outcome (HEK293) | max response (HaCat [1]) -67.2% | outcome (KB-3-1) | outcome (NIH3T3) | Potency (HEK293T)

COC(=O)C1=CO[C@@H](O[C@@H]2O[C@H](CO)[C@@H](O)[C@H](O)[C@H]2O)[C@@H]2[C@@](C)(O)[C@@H](O)C[C@]12O
inactive: max response (CRL-7250) -11.5% | outcome (HEK293) | max response (HaCat [1]) 3.45% | max response (KB-3-1) 1.93% | max response (NIH3T3) -0.0114% | Potency (HEK293T)

CC1CCC2C(C)(C)C(O)CCC2(C)C12Cc1c(O)cc3c(c1O2)CN=C3N (stereo not given)
inactive: max response (CRL-7250) -3.95% | outcome (HEK293) | max response (HaCat [1]) 3.03% | max response (KB-3-1) 2.69% | outcome (NIH3T3) | Potency (HEK293T)

OC[C@H]1O[C@@H](n2cnc3c(NCc4ccc(O)cc4)ncnc32)[C@H](O)[C@@H]1O
inactive: outcome (HEK293) | max response (HaCat [1]) -13.2% | max response (KB-3-1) -13.6% | outcome (NIH3T3) | Potency (HEK293T)
active: Potency (CRL-7250) 6.51 µM

CC1=C2CC3OC3(C)CCC3OC3(C)CC2OC1=O (stereo not given)
inactive: max response (CRL-7250) -1.41% | outcome (HEK293) | max response (HaCat [1]) -1.36% | outcome (KB-3-1) | max response (NIH3T3) -7.4% | Potency (HEK293T)

CC(C(=O)O)C1CCC2(C)C3C(=O)C=C4C(CCC(=O)C4(C)C)C3(C)CCC12C (stereo not given)
inactive: max response (CRL-7250) 0.281% | outcome (HEK293) | max response (HaCat [1]) -2.22% | outcome (KB-3-1) | outcome (NIH3T3) | Potency (HEK293T)

CC(=O)OC[C@@]12[C@@H](OC(C)=O)C[C@@H](C)[C@](C)([C@@H]3C[C@H]4C=CO[C@H]4O3)[C@H]1CCC[C@]21CO1
inactive: max response (CRL-7250) 0.841% | outcome (HEK293) | max response (HaCat [1]) 2.97% | outcome (KB-3-1) | max response (NIH3T3) -2.5% | Potency (HEK293T)

N#CC1C(=O)Nc2scc(-c3ccc(-c4ccccc4O)cc3)c2C1=O (stereo not given)
inactive: max response (CRL-7250) -4.61% | outcome (HEK293) | max response (HaCat [1]) 1.11% | outcome (KB-3-1) | outcome (NIH3T3) | Potency (HEK293T)

COc1cc(C2Oc3c(O)cc(CCCO)cc3C2CO)ccc1O[C@H]1O[C@H](C)[C@@H](O)[C@H](O)[C@@H]1O (stereo not given in full)
inactive: max response (CRL-7250) 0.29% | outcome (HEK293) | max response (HaCat [1]) 3.18% | outcome (KB-3-1) | max response (NIH3T3) -0.439% | Potency (HEK293T)

CC1(C)CCC2(C(=O)OC3OC(COC4OC(CO)C(O)C(O)C4O)C(O)C(O)C3O)CCC3(C)C(=CCC4C5(C)CCC(O)C(C)(C(=O)O)C5CCC43C)C2C1O (stereo not given)
inactive: outcome (CRL-7250) | outcome (HEK293) | max response (HaCat [1]) 2.41% | outcome (KB-3-1) | max response (NIH3T3) 4.9% | outcome (HEK293T) inactive [at 9.27 µM]
